Results as given in PubChem BioAssay AID778 (Sanford-Burnham Center for Chemical Genomics, 2007).
Out of some 96,000 compounds screened, about 20,000 (21%) were called active. A selection follows. Unmarked numbers belong to inactive results.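 Rule for the calls: active = CYP2C19 inhibition above a set limit at 5 µM in the primary screen (cut at about 50% in these data); inactive = the rest.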

Each compound was assayed against Cytochrome P450 2C19 (Homo sapiens) (UniProt P33261) (assay: blockers of cytochrome P450 2C19 activity – biochemical, luminescence, ADME assay, primary screen (AID 778;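 note: plate controls were negative control wells for no effect and 2.5 mM tranylcypromine positive control for full effect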)). Details: CYP2C19 Supersomes, luciferin-H EGE luminescence, 30 min; at 5 µM; active compounds read high.
Chain of Cytochrome P450 2C19 (Homo sapiens) (P33261 whole entry, looked up): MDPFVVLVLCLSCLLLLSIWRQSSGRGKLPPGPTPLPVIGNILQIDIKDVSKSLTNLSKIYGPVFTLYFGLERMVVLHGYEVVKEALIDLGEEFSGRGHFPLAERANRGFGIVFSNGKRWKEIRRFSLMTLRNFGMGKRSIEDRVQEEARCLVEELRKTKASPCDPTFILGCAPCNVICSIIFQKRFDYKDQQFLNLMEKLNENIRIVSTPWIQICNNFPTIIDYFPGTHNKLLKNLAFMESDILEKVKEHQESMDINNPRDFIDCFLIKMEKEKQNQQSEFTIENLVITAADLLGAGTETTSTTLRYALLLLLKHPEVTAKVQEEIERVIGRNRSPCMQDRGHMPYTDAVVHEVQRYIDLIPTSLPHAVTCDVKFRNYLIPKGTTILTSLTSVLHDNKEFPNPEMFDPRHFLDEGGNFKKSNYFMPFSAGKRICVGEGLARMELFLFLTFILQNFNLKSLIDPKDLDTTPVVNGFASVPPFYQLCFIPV

Compound	inhibition
Cc1cc(=O)[nH]c(SCc2cc(Cl)ccc2OC(F)F)n1	29%
CCn1c(CSc2nncn2-c2ccc(OC)cc2)nc2cc(S(=O)(=O)N(C)C)ccc21	21.5%
CCCOC(=O)Cc1c(O)c2ccccc2[nH]c1=O	-12.3%
Cc1ccc(NC(=O)COc2ccc(-n3ccnc3)cc2)cc1Cl	99.2% (active)
COCCNS(=O)(=O)c1cc(Br)ccc1OC	66.9% (active)
Cc1cc(S(=O)(=O)NC2CCCCC2)ccc1OCC(=O)NCc1cccnc1	20.8%
CN(CC#CCC(c1ccccc1)c1ccccc1)C(C)(C)C	46.1%
CC(=O)Cc1nsc(NC(=O)c2ccc(COc3ccc(C)cc3)o2)n1	22.2%
CCn1c(SCC(=O)Nc2ccc(OC)c(OC)c2)nnc1-c1c[nH]c2ccccc12	42.9%
CCN(CC)S(=O)(=O)N1CCC(C(=O)NC(C)CCc2ccccc2)CC1 (centres undefined)	-8.4%
O=C(NCCCN1CCOCC1)c1cc2c(s1)CCC2	52.8% (active)
CCCOC(=O)CC1C(=O)NCCN1Cc1ccc(F)cc1 (centres undefined)	19.1%
Cc1ccc(-n2c(C)cc(/C=C(\C#N)C(=O)NCC3CCCO3)c2C)cc1 (centres undefined)	31.5%
CCOc1cc(/C=N/O)cc(Br)c1OC	45.6%
Nc1nonc1-c1noc(-c2ccc(Br)o2)n1	47.6%
Cc1cccc(Cn2c(SCCO)nc3c2c(=O)n(C)c(=O)n3C)c1	51.7% (active)
CCCOC(=O)Nc1ccccc1C(N)=O	5.8%
COc1cccc(CN2C(=O)CCC2(C)C(=O)NC2CCCCCC2)c1 (centres undefined)	8.6%
Cn1cc(S(=O)(=O)N2CCC(Cc3ccccc3)CC2)c(=O)n(C)c1=O	69.7% (active)
CCCNC(=S)NC1CC2CCCC(C1)N2CC(C)C (centres undefined)	6.3%
Cc1cccc(NC(=O)C2CCN(S(=O)(=O)c3cccc4cccnc34)CC2)c1	40.7%
O=C(/C=C/c1ccco1)Nc1ccc(Oc2ccccc2)cc1	8.4%

Compound	inhibition
O=C(Nc1ccccc1)Nc1ccccc1C(=O)NCc1ccco1	79.3% (active)
O=C(O)C1OC(C(=O)O)C2C1C(F)(F)C2(F)F (centres undefined)	-0.7%
CCOC(=O)c1sc(NC(=O)CSc2nc(C)cc(C(F)(F)F)n2)c(C#N)c1C	19.8%
Cc1cccc(NC(=O)/C(=C\c2ccco2)NC(=O)c2ccccc2)c1	13.6%
COc1ccc(CNC(=O)c2cc3c(=O)n4ccccc4nc3n(CC3CCCO3)c2=N)cc1 (centres undefined)	6.2%
COc1cccc(N2CCN(C(=O)Nc3ccc4c(c3)NC(=O)CO4)CC2)c1	-6.5%
Cc1[nH]n(-c2ccccc2)c(=O)c1CCOC(=O)c1ccc(C(F)(F)F)cc1	31.8%
CC(C)C(=O)OCC(=O)Nc1ccc2c(c1)CCC2	16.8%
N#CC1=C(N)OC2=C(C(=O)CCC2)C1C1CC=CCC1 (centres undefined)	61.1% (active)
O=C(Nc1cccc2c1CCCC2)C1CCN(C(=O)NC2CCCCC2)CC1	2.3%
Cc1noc(C)c1CSCC(=O)Nc1nc2ccc(Oc3ccccc3)cc2s1	40.8%
CCc1c(C)nc(N2CCN(Cc3ccccc3)CC2)[nH]c1=O	2.4%
COc1ccccc1NC(=O)C1=C(C)Nc2ncnn2C1c1ccc(C)o1 (centres undefined)	8.6%
CSC1=NCCN1C(=O)c1ccc(S(=O)(=O)N2CCOCC2)cc1	13.3%
CCCCCN1CC(O)=C(c2ccccc2)C1=N	-0.3%
COC(=O)C1C(=O)NCC1c1ccc(C)cc1 (centres undefined)	10.9%
Cc1ccc2nc(NC3=NCN(CCc4ccccc4)CN3)nc(C)c2c1	-14.5%
O=C(NCc1ccc2c(c1)OCO2)c1cc2c(s1)CS(=O)(=O)C2	28.8%
CC(=O)c1ccc2c(ccc3ccccc32)c1	35%
N#Cc1nc(Cc2cccc3ccccc23)oc1NCc1ccc2c(c1)OCO2	48.7%
COCCNCCOCCOc1cccc(OC)c1	10.2%
CCOc1cc(/C=N/n2cnnc2)c(Br)cc1O	5.4%

Compound	inhibition
Cc1c2cnn(-c3ccccc3)c(=O)c2c(C)n1CCCC(=O)N1CCN(C)CC1	-16%
CCOC(=O)C1=C(C)NC(C)=C(C(=O)OCC)C1C1=COCCO1	88.8% (active)
O=C(Nc1c(Cl)cccc1Cl)C1CCC1	-0.2%
COc1ccc(Cn2c(=O)sc3ccccc32)cc1OC	99.8% (active)
CN(C(=O)COc1nnc(-c2cccs2)c(-c2cccs2)n1)c1ccccc1	75.5% (active)
CCOC(=O)C1C(=O)NC(N2CCN(c3ccccc3)CC2)=NC1c1ccco1 (centres undefined)	6.9%
CCc1nc(N2CCN(c3nc(C)cc(C)n3)CC2)c2oc3ccccc3c2n1	8.3%
O=C(NCCN=C1NS(=O)(=O)c2ccccc21)c1ccc(S(=O)(=O)N2CCOCC2)cc1	-2%
O=C(Nc1cccc(-c2nc3ncccc3o2)c1)c1ccco1	5.2%
CC(=O)NCCc1ccc(S(=O)(=O)N(C)C2CCS(=O)(=O)C2)cc1 (centres undefined)	-2.2%
Cc1occc1C(=O)Nc1nnc(-c2ccncc2)s1	98.1% (active)
CCS(=O)(=O)n1nc(-c2ccccc2)nc1SCc1ccccc1	90.1% (active)
O=C(NC1CCCCC1)c1cc([N+](=O)[O-])ccc1N1CCOCC1	-1.9%
CCOc1ccc(NC(=O)CN(C)CC(=O)Nc2cccc(Cl)c2C)cc1OCC	21.6%
CCOc1cccc(SCc2noc(C(=O)NC(C)C)c2C(=O)O)c1	8.8%
Cc1ccccc1NC(=O)NCc1ccco1	-11.9%
Cc1ccc(Cc2cnc(NC(=O)/C(C#N)=C/c3ccc(-c4cccc([N+](=O)[O-])c4)o3)s2)cc1	-3.9%
Cc1nc(C)c(C(=O)N(c2ccc(C)c(C)c2)C(C(=O)NCc2ccco2)c2ccccc2)s1 (centres undefined)	7.8%
CCNc1nc(N)nc(Oc2ccc(OCC)nn2)n1	-16.2%
CCCn1c(=NC(C)=O)c(C(=O)OCC)cc2c(=O)n3ccccc3nc21	-6.3%
